SMILES strings stand for the structures. Results filed as inconclusive are left out. Values without a mark were called inactive. The source made the active and inactive calls. Calls follow the shape of the dose curve; as a rule, active = well fitted cell-killing curve with a large enough effect; inconclusive = small, poorly fitted or top-dose-only effect, or effect the other way; inactive = no such curve, though single readings can be large or run the other way. Non-standard residues stand in square brackets, D forms with d. Residues, ends and D or L forms follow the SMILES beside them. *: point of attachment. Nva = CCC[C@H](N)C(=O)O; Cbz = O=C(OCc1ccccc1)*

A short description of experiment [1]: Quantitative High-Throughput drug screen in 47 multiple myeloma cell lines against the NCATS MIPE library collection: LP1_DSMZ cell viability assay (AID 1918982). Also: nearly all actives have a fitted effect of over 35% in size. An outline of the steps: (§1)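 Myeloma cells (500/well) treated with MIPE 4.0 compounds for 48 h at 37 °C, 5% CO2. Viability read as ATP via CellTiter-Glo luminescence after 5 min at RT; DMSO-only wells = 100%, media-only = 0% viability.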

The nature of experiment [2]: Quantitative High-Throughput drug screen in 47 multiple myeloma cell lines against the NCATS MIPE library collection: KMS28PE_JCRB cell viability assay (AID 1918983). Also: nearly all actives have a fitted effect of over 35% in size. An outline of the steps:
as §1

Experiment [3] is described as follows: Quantitative High-Throughput drug screen in 47 multiple myeloma cell lines against the NCATS MIPE library collection: KMS34_JCRB cell viability assay (AID 1918985). Also: nearly all actives have a fitted effect of over 40% in size. In a few lines: as §1
Experiment [4] is described as follows: Quantitative High-Throughput drug screen in 47 multiple myeloma cell lines against the NCATS MIPE library collection: OCIMY7_PLB cell viability assay (AID 1918987). Also: nearly all actives have a fitted effect of over 65% in size. Particulars: OCI-MY7 myeloma viability, CellTiter-Glo ATP, 48 h; viability (% of DMSO): at 45.8 µM (top of the series). In a few lines:
as §1

Experiment [5] is described as follows: Quantitative High-Throughput drug screen in 47 multiple myeloma cell lines against the NCATS MIPE library collection: OCIMY5_PLB cell viability assay (AID 1918988). Also: nearly all actives have a fitted effect of over 65% in size. An outline of the steps: as §1
Experiment [6] is described as follows: Quantitative High-Throughput drug screen in 47 multiple myeloma cell lines against the NCATS MIPE library collection: OPM1_PLB cell viability assay (AID 1918989). Also: nearly all actives have a fitted effect of over 40% in size. In a few lines:
as §1

Experiment [7] is described as follows: Quantitative High-Throughput drug screen in 47 multiple myeloma cell lines against the NCATS MIPE library collection: SKMM1_PLB cell viability assay (AID 1919863). Also: nearly all actives have a fitted effect of over 35% in size. Conditions: SKMM1 myeloma viability, CellTiter-Glo ATP, 48 h; viability: hits give low values. In a few lines:
as §1

The nature of experiment [8]: Quantitative High-Throughput drug screen in 47 multiple myeloma cell lines against the NCATS MIPE library collection: U266_ATCC cell viability assay (AID 1919864). Also: nearly all actives have a fitted effect of over 35% in size. An outline of the steps: as §1
A short description of experiment [9]: Quantitative High-Throughput drug screen in 47 multiple myeloma cell lines against the NCATS MIPE library collection: L363_DSMZ cell viability assay (AID 1918984). Also: nearly all actives have a fitted effect of over 40% in size. In a few lines:
as §1

Experiment [10] is described as follows: Quantitative High-Throughput drug screen in 47 multiple myeloma cell lines against the NCATS MIPE library collection: XG6_PLB cell viability assay (AID 1919865). Also: nearly all actives have a fitted effect of over 40% in size. An outline of the steps:
as §1
Potency is read from the fitted curve at half-maximal effect.

As to `CC[C@]12C=CCN3CC[C@@]4(c5cc([C@@]6(C(=O)OC)C[C@H]7C[C@@H](C(C)(F)F)CN(Cc8c6[nH]c6ccccc86)C7)c(OC)cc5N(C)[C@H]4[C@@](O)(C(=O)OC)[C@H]1OC(C)=O)[C@@H]32`, the Potency in [1] was 20.9 nM (active); in [2] it was 0.0047 µM (active); in experiment [3] it was 5.9 nM (active); in experiment [4] it was 1 nM (active); in experiment [5] it was 0.0019 µM (active); in experiment [6], 16.6 nM (active). In addition, the Potency is 0.0093 µM (active) in experiment [7] and 1.66 µM (active) in experiment [8].

Regarding `CN(C)CCN1C(=O)c2cccc3cc(N)cc(c23)C1=O`, the Potency in [1] was 20900 nM (active); in experiment [2], 16.6 µM (active); in experiment [9], 16.6 µM (active); in experiment [5], 23.5 µM (active); in [10] it was 14.8 µM (active).

Turning to `C#CCC(Cc1cnc2nc(N)nc(N)c2n1)c1ccc(C(=O)N[C@@H](CCC(=O)O)C(=O)O)cc1` (stereo partly specified), the Potency was 41.8 nM (active) in [1]; 209 nM (active) in [3]; 166 nM (active) in [6]; 0.372 µM (active) in [8]; 0.0418 µM (active) in experiment [10]. Besides, the Potency entry in experiment [2] and in experiment [5] was “inactive” throughout. Further, the viability in experiment [7] was 117%.

As to `CCC[C@@H](C=O)NC(=O)[C@H](CC(C)C)NC(=O)[C@H](CC(C)C)NC(=O)OCc1ccccc1` (Cbz-Leu-Leu-[Nva]-aldehyde), the Potency was 1320 nM (active) in experiment [1]; 0.662 µM (active) in experiment [2]; 743 nM (active) in experiment [3]; 372 nM (active) in [4]; 0.935 µM (active) in experiment [5]; 590 nM (active) in experiment [6]. In addition, the Potency in [7] is 1.87 µM (active); in experiment [8] it was 0.372 µM (active); in experiment [10], 0.264 µM (active).

In the case of `C=C[C@@H]1CN2CCC1C[C@H]2[C@H](O)c1ccnc2ccc(OC)cc12` (stereo partly specified), the Potency entry in [1], in experiment [2], in experiment [9] and in experiment [6] was “inactive” each time. The Potency in [5] is 18.7 µM (active).

With `O=C(C=CC#Cc1cccc(NS(=O)(=O)c2ccccc2)c1)NO`, the Potency in experiment [1] was 935 nM (active); in [2], 1.87 µM (active); in experiment [3], 935 nM (active); in [4] it was 372 nM (active); in experiment [5] it was 1.18 µM (active); in [6], 2350 nM (active). Also, the Potency in [8] was 2.09 µM (active); in experiment [10] it was 5.26 µM (active).

With `COc1ccc2c(c1OC)C(=O)OC2[C@H]1c2c(cc3c(c2OC)OCO3)CCN1C` (stereo partly specified), the Potency in experiment [1] was 132 nM (active); in [2], 0.0526 µM (active); in [9], 0.0743 µM (active); in experiment [5], 0.0235 µM (active); in experiment [6], 469 nM (active); in experiment [8], 1.66 µM (active). Further, the Potency in [10] is 0.0469 µM (active).

As for `CC(C)(C)[N+]([O-])=Cc1ccc(S(=O)(=O)O)cc1S(=O)(=O)O`, the Potency result in [1], in experiment [2], in experiment [9], in experiment [5] and in experiment [6] was “inactive” in each case. Further, in [7], the viability was 115%.

On to `Nc1ccn(C2CO[C@H](CO)O2)c(=O)n1` (stereo partly specified), for which the Potency result in experiment [1], in [2], in [9], in experiment [6] and in [10] was “inactive” throughout.

`CCOC(=O)N1CCN([N+]([O-])=NOc2ccc([N+](=O)[O-])cc2[N+](=O)[O-])CC1`: the Potency in experiment [1] is 2640 nM (active); in experiment [2], 1.32 µM (active); in experiment [3], 935 nM (active); in [4], 526 nM (active); in [5], 1.32 µM (active); in [6], 1180 nM (active). Also, the values for the Potency in experiment [7] and in [8] were 6.62 µM (active) and 2.64 µM (active), respectively.

For the compound `CCCCCCCCCCCCCCCC(=O)OC[C@@H](NC(=O)C(Cl)Cl)[C@H](O)c1ccc([N+](=O)[O-])cc1`, the Potency entry in experiment [1], in experiment [2], in experiment [9], in [5], in experiment [6] and in [8] was “inactive” in each case. Moreover, the Potency result in experiment [10] was “inactive”.

As to `CC(N[C@H]1CCCC[C@H]1NC(=O)c1ccc(Cl)cc1)c1cccc2ccccc12` (stereo partly specified), the Potency result in experiment [1], in [2] and in experiment [6] was “inactive” throughout. In addition, the Potency in experiment [9] is 0.0833 µM (active). For the same compound, the viability in [7] was 94.8%.

Regarding `CCCCCCCCCCCCc1ccc(S(=O)(=O)Nc2nncs2)cc1`, the Potency entry in experiment [1], in experiment [2], in experiment [9], in experiment [5], in experiment [6] and in [8] was “inactive” throughout. For the same compound, in experiment [10], the Potency entry was “inactive”.

For `COc1ccc(S(=O)(=O)Nc2cc(-c3c(O)ccc4ccccc34)c(O)c3ccccc23)cc1`, the Potency in [1] was 16600 nM (active); in experiment [9], 2.64 µM (active); in [3] it was 10500 nM (active); in experiment [4] it was 2640 nM (active); in experiment [5], 20.9 µM (active); in [6], 9350 nM (active). In addition, the Potency in experiment [7] was 20.9 µM (active); in experiment [8], 2.35 µM (active); in experiment [10], 5.9 µM (active).

For the compound `C[C@]12C=CC(=O)N[C@@H]1CC[C@H]1[C@H]3CC[C@@H](C(=O)Nc4cc(C(F)(F)F)ccc4C(F)(F)F)[C@@]3(C)CC[C@@H]12`, the Potency entry in experiment [1] was “inactive”. Moreover, the Potency was 20.9 µM (active) in [2], 16600 nM (active) in [4] and 16.6 µM (active) in [5].

Take `COc1ccnc2[nH]cc(C(=O)C(=O)N3CCN(C(=O)c4ccccc4)C[C@@H]3C)c12`: the Potency result in experiment [1], in experiment [2], in experiment [6], in experiment [8] and in experiment [10] was “inactive” throughout.

For the origin of these results see PubChem BioAssay (NCATS).
